# Results filed as inconclusive are left out. Activity calls are given as the source filed them. How the source made its calls, unless noted: active means hit-call score of the fitted dose curve at least 0.9, where 1 is the maximum; inconclusive means response in the unintended direction; inactive means score below 0.9.
# What was measured:
# [1] = target: human Peroxisome Proliferator-activated Receptor delta (PPARd), PPARD (gene 5467) (UniProt Q03181); assay: ATG_PPARd_TRANS: Attagene TRANS-FACTORIAL HepG2 Assay for human Peroxisome Proliferator-activated Receptor delta (PPARd) (AID 2283002)
# Procedure, shortened: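 Measured quantity: GAL4-UAS reporter transcript induction in HepG2 after 24 h chemical dosing, with NR-Gal4 chimeras supplied by transient transfection. Detection by RT-PCR and capillary electrophoresis; upward fit against DMSO.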
# [2] = target: human Retinoic Acid Receptor beta (RARb), RARB (gene 5915) (UniProt P10826); assay: ATG_RARb_TRANS: Attagene TRANS-FACTORIAL HepG2 Assay for human Retinoic Acid Receptor beta (AID 2283004)
# Procedure, shortened: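 HepG2, transient MRTU transfection, NR–Gal4 chimera, 24 h treatment; RT-PCR plus CE fluorescence detection of reporter mRNA; gain of signal vs DMSO.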
# [3] = target: Peroxisome proliferator-activated receptor gamma (Homo sapiens) (UniProt P37231); assay: ATG_PPARg_TRANS: Attagene TRANS-FACTORIAL HepG2 Assay for human Peroxisome Proliferator-activated Receptor-gamma (PPARg) (AID 2283007)
# Procedure, shortened: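 Transient transfection of HepG2 with GAL4-UAS-driven reporter units; chemical dosing 24 h; total RNA → oligo(dT) RT → PCR with reporter primers → 6-FAM primer extension → HpaI digest 2 h 37 C → capillary electrophoresis. Positive direction vs DMSO.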
# [4] = target: Nuclear receptor subfamily 1 group I member 2 (Homo sapiens) (UniProt O75469); assay: ATG_PXR_TRANS: Attagene TRANS-FACTORIAL HepG2 Assay for human Pregnane X Receptor (PXR) (AID 2283008)
# Procedure, shortened: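 HepG2 cells transiently transfected with GAL4-UAS reporter units and PXR-Gal4 chimera, exposed 24 h. Reporter mRNA quantified by RT-PCR, fluorescent labelling, HpaI digestion and capillary electrophoresis; gain of signal vs DMSO.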
# [5] = read-out: Intercellular Adhesion Molecule 1 (ICAM1), ICAM1 (gene 3383); assay: BSK_3C_ICAM1: BioMAP Diversity Plus: 3C Assay for Intercellular Adhesion Molecule 1 (ICAM1) Biomarker Activity (AID 2283003; active means hit-call score of the fitted dose curve at least 0.9, where 1 is the maximum; inactive means score below 0.9); settings: primary human endothelial cells (HUVEC); actives raise or lower the signal
# Procedure, shortened: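 HUVEC primary cells stimulated under 3C conditions; ICAM1 measured by ELISA 24 h after compound dosing. Curves fitted bidirectionally against the DMSO baseline. Overt cytotoxicity checked by SRB staining of parallel cultures.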
# [6] = BSK_3C_Proliferation: Cell Proliferation Assessment in the BioMAP Diversity Plus: 3C Assay (AID 2283006; active means hit-call score of the fitted dose curve at least 0.9, where 1 is the maximum; inactive means score below 0.9;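 on AC50: potency may reflect either rise or fall in cell number versus DMSO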); settings: primary human endothelial cells (HUVEC)
# Procedure, shortened: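 Subconfluent HUVEC (3C system) cultured with chemical; relative cell number read at 48 h by sulforhodamine B total-protein staining (0.1% SRB after 10% TCA fixation, 560 nm). Bidirectional fit relative to DMSO.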
# [7] = target: human Retinoic Acid Receptor gamma (RARg), RARG (gene 5916) (UniProt P13631); assay: ATG_RARg_TRANS: Attagene TRANS-FACTORIAL HepG2 Assay for human Retinoic Acid Receptor gamma (RARg) (AID 2283009)
# Procedure, shortened: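 HepG2 transiently transfected with GAL4-UAS reporter units and chimeric NR-Gal4 constructs; 24 h compound exposure. Reporter mRNA quantified by RT-PCR, FAM labeling, HpaI digestion and capillary electrophoresis; gain-of-signal versus DMSO.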
# [8] = target: Retinoic acid receptor alpha (Homo sapiens) (UniProt P10276); assay: ATG_RARa_TRANS: Attagene TRANS-FACTORIAL HepG2 Assay for human Retinoic Acid Receptor alpha (RARa) (AID 2283005)
# Procedure, shortened: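 HepG2 cells transiently transfected with multiple reporter units expressing chimeric RARα-GAL4 fusion, with GAL4-UAS-driven reporters. After 24 h compound exposure, reporter mRNA induction quantified by RT-PCR and capillary electrophoresis with fluorescent labeling; gain-of-signal fitted relative to DMSO control.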
# [9] = target: human RAR-related Orphan Receptor beta (RORb), RORB (gene 6096) (UniProt Q92753); assay: ATG_RORb_TRANS: Attagene TRANS-FACTORIAL HepG2 Assay for human RAR-related Orphan Receptor beta (RORb) (AID 2283010)
# Procedure, shortened: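 HepG2 cells transiently transfected with GAL4-UAS reporter units expressing chimeric NR-Gal4 protein; reporter mRNA measured 24 h after dosing by RT-PCR, 6-FAM labelling and capillary electrophoresis. Gain-of-signal fitted relative to DMSO baseline.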
# human Retinoic Acid Receptor beta (RARb), RARB (gene 5915), sequence (P10826 whole entry, looked up, the tested form may be a part): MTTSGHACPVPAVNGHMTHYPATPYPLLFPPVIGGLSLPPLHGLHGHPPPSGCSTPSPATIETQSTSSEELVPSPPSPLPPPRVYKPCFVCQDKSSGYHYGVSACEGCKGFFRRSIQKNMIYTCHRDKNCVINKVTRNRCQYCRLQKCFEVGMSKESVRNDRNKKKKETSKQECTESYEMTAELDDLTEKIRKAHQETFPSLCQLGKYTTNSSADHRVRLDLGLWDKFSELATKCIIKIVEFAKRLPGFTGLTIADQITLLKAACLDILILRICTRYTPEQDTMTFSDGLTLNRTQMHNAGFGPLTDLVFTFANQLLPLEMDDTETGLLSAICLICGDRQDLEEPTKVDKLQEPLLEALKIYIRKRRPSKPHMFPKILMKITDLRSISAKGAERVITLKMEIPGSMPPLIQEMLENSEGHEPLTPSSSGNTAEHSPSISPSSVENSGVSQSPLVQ
# human RAR-related Orphan Receptor beta (RORb), RORB (gene 6096), sequence (Q92753 whole entry, looked up, the tested form may be a part): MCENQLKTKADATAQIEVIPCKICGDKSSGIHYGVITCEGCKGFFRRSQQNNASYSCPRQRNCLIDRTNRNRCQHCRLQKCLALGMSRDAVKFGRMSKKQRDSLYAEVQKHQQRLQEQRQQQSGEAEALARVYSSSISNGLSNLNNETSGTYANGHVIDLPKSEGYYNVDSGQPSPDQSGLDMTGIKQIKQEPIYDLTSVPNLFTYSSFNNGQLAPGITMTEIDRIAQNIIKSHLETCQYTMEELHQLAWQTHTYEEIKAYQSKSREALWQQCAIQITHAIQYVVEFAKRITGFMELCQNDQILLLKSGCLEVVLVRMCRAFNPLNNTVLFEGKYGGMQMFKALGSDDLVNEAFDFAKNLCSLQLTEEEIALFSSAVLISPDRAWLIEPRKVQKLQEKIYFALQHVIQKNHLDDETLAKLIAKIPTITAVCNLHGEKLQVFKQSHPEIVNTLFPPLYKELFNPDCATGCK
# human Peroxisome Proliferator-activated Receptor delta (PPARd), PPARD (gene 5467), sequence (Q03181 whole entry, looked up, the tested form may be a part): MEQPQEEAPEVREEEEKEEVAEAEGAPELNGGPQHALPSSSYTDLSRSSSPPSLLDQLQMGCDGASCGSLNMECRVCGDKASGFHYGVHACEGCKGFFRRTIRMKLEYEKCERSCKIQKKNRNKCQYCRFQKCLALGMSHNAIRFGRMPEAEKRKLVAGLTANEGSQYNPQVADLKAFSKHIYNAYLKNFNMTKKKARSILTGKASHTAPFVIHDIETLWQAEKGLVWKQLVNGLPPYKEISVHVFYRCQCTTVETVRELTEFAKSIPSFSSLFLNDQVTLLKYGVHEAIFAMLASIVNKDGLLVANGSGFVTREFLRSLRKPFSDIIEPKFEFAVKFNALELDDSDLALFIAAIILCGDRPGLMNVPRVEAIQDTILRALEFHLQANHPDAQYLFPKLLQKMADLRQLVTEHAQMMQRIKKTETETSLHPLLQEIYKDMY
# human Retinoic Acid Receptor gamma (RARg), RARG (gene 5916), sequence (P13631 whole entry, looked up, the tested form may be a part): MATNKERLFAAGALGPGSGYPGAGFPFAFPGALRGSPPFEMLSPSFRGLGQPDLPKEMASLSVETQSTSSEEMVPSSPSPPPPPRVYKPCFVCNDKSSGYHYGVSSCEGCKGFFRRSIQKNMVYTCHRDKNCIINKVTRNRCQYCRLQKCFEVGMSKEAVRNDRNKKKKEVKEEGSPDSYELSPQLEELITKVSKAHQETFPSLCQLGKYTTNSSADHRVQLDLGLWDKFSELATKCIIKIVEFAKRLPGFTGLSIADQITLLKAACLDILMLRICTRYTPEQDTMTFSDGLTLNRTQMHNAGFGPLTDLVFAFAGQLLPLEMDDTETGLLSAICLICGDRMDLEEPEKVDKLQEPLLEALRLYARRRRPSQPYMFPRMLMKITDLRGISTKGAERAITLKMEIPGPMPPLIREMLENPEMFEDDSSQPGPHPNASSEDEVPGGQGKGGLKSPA
# Peroxisome proliferator-activated receptor gamma (Homo sapiens), sequence (P37231 whole entry, looked up, the tested form may be a part): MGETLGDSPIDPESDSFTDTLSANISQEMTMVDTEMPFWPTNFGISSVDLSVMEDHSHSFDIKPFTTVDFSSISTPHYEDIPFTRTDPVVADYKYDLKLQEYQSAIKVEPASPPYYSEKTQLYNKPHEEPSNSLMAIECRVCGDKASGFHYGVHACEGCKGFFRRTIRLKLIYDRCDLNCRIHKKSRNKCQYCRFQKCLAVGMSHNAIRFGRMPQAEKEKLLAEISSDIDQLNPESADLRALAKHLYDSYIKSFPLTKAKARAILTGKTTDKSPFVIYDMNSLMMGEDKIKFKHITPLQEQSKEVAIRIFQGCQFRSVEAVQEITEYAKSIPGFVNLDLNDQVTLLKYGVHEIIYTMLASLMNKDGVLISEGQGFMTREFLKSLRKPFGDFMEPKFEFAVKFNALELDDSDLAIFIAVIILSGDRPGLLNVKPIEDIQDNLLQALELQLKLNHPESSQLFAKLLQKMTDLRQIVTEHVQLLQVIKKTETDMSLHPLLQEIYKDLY
# Retinoic acid receptor alpha (Homo sapiens), sequence (P10276 whole entry, looked up, the tested form may be a part): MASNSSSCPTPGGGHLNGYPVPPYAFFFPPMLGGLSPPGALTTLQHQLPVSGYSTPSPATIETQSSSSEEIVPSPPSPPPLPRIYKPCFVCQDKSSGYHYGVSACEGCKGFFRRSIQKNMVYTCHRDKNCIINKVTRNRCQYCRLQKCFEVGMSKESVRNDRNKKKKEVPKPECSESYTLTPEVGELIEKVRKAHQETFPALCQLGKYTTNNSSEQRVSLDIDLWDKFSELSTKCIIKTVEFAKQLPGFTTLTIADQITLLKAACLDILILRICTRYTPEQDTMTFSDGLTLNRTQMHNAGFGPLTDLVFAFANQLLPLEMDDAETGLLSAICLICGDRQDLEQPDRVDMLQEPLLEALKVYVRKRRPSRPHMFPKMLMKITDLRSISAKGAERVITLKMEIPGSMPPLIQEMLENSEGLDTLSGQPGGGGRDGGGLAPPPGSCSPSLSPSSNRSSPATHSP
# Nuclear receptor subfamily 1 group I member 2 (Homo sapiens), sequence (O75469 whole entry, looked up, the tested form may be a part): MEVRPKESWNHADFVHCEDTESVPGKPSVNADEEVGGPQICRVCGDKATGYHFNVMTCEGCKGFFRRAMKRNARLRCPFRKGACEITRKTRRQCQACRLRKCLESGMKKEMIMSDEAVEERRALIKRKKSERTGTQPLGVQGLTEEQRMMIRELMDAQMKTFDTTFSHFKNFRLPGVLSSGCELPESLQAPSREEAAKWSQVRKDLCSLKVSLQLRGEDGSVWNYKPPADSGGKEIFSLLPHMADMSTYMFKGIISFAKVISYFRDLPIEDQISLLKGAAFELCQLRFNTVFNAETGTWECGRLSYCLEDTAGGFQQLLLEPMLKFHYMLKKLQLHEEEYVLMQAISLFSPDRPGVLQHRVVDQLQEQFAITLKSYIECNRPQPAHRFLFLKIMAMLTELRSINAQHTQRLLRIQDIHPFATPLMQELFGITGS
smiles,measurement,setting,value
O=C(F)C(F)(F)C(F)(F)C(F)(F)C(F)F,outcome,[1],inactive
same,outcome,[2],inactive
same,outcome,[3],inactive
same,outcome,[4],inactive
CCOC(=O)CN[C@@H](C(=O)N1CC[C@H]1C(=O)NCc1ccc(/C(N)=N/O)cc1)C1CCCCC1,outcome,[1],inactive
same,outcome,[5],inactive
same,outcome,[6],inactive
same,outcome,[3],inactive
same,outcome,[4],inactive
same,outcome,[7],inactive
COC(=O)C(F)(F)C(F)(F)C(F)(F)C(F)(F)C(F)(F)F,outcome,[1],inactive
same,outcome,[2],inactive
same,outcome,[7],inactive
CCOC(OCC)C(=O)c1ccccc1,outcome,[2],inactive
same,outcome,[8],inactive
same,outcome,[3],inactive
same,AC50,[4],16.7 µM (active)
same,outcome,[9],inactive
CC=O,outcome,[2],inactive
O=C(NO)c1ccccc1,outcome,[5],inactive
same,outcome,[6],inactive
same,outcome,[4],inactive
same,outcome,[9],inactive
FC(F)(F)C(F)(F)C(F)(F)Br,outcome,[8],inactive
same,outcome,[3],inactive
same,outcome,[4],inactive
same,outcome,[7],inactive
Nc1cc(Cl)c(-c2cc(Cl)c(N)cc2Cl)cc1Cl,outcome,[1],inactive
same,AC50,[3],14.5 µM (active)
same,AC50,[4],4.7 µM (active)
same,outcome,[9],inactive
CN(C)CCOC(c1ccccc1)c1ccccc1,outcome,[5],inactive
same,outcome,[6],inactive
same,outcome,[7],inactive
CC(=O)CC(C)C,outcome,[4],inactive
O=C1OC(=O)C(F)(F)C1(F)F,outcome,[2],inactive
same,outcome,[8],inactive
same,outcome,[3],inactive
same,outcome,[7],inactive
Cn1sccc1=O,outcome,[2],inactive
same,outcome,[4],inactive
CCCCCCCCCCCCOS(=O)(=O)O,outcome,[5],inactive
same,outcome,[6],inactive
CC(O)COc1ccccc1 (stereo not drawn),outcome,[2],inactive
same,outcome,[8],inactive
same,outcome,[3],inactive
same,outcome,[4],inactive
same,outcome,[7],inactive
same,outcome,[9],inactive
Cc1ccc(C(=O)c2ccccc2)cc1,outcome,[5],inactive
same,AC50,[6],32.1 µM (active)
same,AC50,[3],100 µM (active)
same,outcome,[9],inactive
CC(C)(C)c1ccc(CCC=O)cc1,outcome,[3],inactive
same,AC50,[4],29.3 µM (active)
O=C1OC(=O)c2cc(-c3ccc4c(c3)C(=O)OC4=O)ccc21,outcome,[4],inactive
same,outcome,[9],inactive
CN(Cc1cnc2nc(N)nc(N)c2n1)c1ccc(C(=O)N[C@@H](CCC(=O)O)C(=O)O)cc1,outcome,[5],inactive
same,outcome,[2],inactive
same,outcome,[8],inactive
same,outcome,[6],inactive
same,outcome,[3],inactive
same,outcome,[7],inactive
same,outcome,[9],inactive
